Experimental data published in PubChem BioAssay AID651860 (Broad Institute, 2012).
Entries with a potency or affinity are not part of this list. Unmarked numbers belong to inactive results. Activity calls are given as the source filed them.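 The calls were made as follows: active = compounds lowering HepG2 cell ATP luminescence with a fitted half-maximal concentration at most twice the top tested dose; inconclusive = flat fit with 30 to 70 percent signal loss, or poor fit; inactive = the rest.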

Experiment: liver cell line viability loss – HepG2, luminescence plate reader, powder samples, set 2, cytotoxicity control, dose response (AID 651860)
Settings: CellTiter-Glo ATP luminescence, 48 h; series mostly up to 26 µM

SMILES	outcome	activity change, negative = cytotoxic
O=C(NCCO)c1ccccc1C(=O)NC[C@@H]1c2ccccc2CCN1C(=O)C1CCCCC1C(=O)O (some centres undefined)	inactive	–
Cc1cc(C)c(S(=O)(=O)Nc2ncnc3ccccc23)c(C)c1	inactive	–
COC(=O)[C@H]1CCCC[C@H]1C(=O)N1CCc2ccccc2[C@H]1CN1C(=O)c2ccccc2C1=O	inactive	–
O=C(O)C1CCCCC1C(=O)N1CCc2ccccc2C1CN1C(=O)[C@H]2CCCC[C@H]2C1=O (some centres undefined)	inactive	–
O=C(O)c1ccccc1C(=O)NC[C@@H]1c2ccccc2CCN1C(=O)[C@@H]1CCCC[C@@H]1C(=O)O	inactive	–
O=C1c2ccccc2C(=O)N1C[C@H]1NCCc2ccccc21	inactive	–
O=C(O)[C@@H]1CCCN1C(=O)N1CCc2ccccc2[C@H]1CN1C(=O)c2ccccc2C1=O	inactive	–
O=C(O)CCC(=O)N1CCc2ccccc2C1CN1C(=O)c2ccccc2C1=O (centres undefined)	inactive	–
Cc1ccc(S(=O)(=O)NNc2nc(C(C(=O)OC(C)C)C(=O)C(F)(F)F)nc3ccccc23)cc1 (centres undefined)	inactive	–
C=CC(=O)NC[C@@H]1c2ccccc2CCN1C(=O)[C@@H]1CCCC[C@@H]1C(=O)O	inactive	–
O=C(O)C1CCCCC1C(=O)N1CCc2ccccc2C1CN1C(=O)c2ccccc2S1(=O)=O (centres undefined)	inactive	–
Cc1cc(C)c(S(=O)(=O)Nc2cc(C(C(=O)OCc3ccccc3)C(=O)OCc3ccccc3)c(O)c3ccccc23)c(C)c1	inactive	–
O=C(O)/C=C\C(=O)N1CCc2ccccc2C1CN1C(=O)c2ccccc2C1=O (centres undefined)	inactive	–
Cc1ccc(S(=O)(=O)NC[C@@H]2c3ccccc3CCN2C(=O)[C@@H]2CCCC[C@@H]2C(=O)O)c(C)c1	inactive	–
O=C(O)[C@H]1CCCC[C@H]1C(=O)N1CCc2ccccc2[C@H]1CNS(=O)(=O)c1ccccc1	inactive	–
CCOC(=O)C(C(=O)OCC)c1cc(CN2C(=O)c3ccccc3C2=O)c2ccccc2n1	inactive	–
COC(=O)[C@@H]1CCCC[C@@H]1C(=O)N1CCc2ccccc2[C@H]1CN1C(=O)c2ccccc2C1=O	inactive	–

SMILES	outcome	activity change, negative = cytotoxic
Cc1ccccc1S(=O)(=O)Nc1cc(C(C(=O)OC(C)C)C(=O)C(F)(F)F)c(O)c2ccccc12 (centres undefined)	inactive	–
O=C1c2ccccc2C(=O)N1CC1=NCCc2ccccc21	inactive	–
O=C1c2ccccc2C(=O)N1CC1c2ccccc2CCN1C(=O)Cc1ccccc1 (centres undefined)	–	-3.5% [at 6 µM]
O=C(O)[C@H]1CCCC[C@H]1C(=O)N1CCc2ccccc2[C@H]1CNc1nc(Cl)nc2ccccc12	inactive	–
O=C(O)C1CCCCC1C(=O)N1CCCCC1CN1C(=O)c2ccccc2C1=O (centres undefined)	inactive	–
O=C(O)[C@H]1C2C=CC(C2)[C@H]1C(=O)N1CCc2ccccc2C1CN1C(=O)c2ccccc2C1=O (some centres undefined)	inactive	–
O=C(Oc1cc(CN2C(=O)c3ccccc3C2=O)c2ccccc2[n+]1[O-])c1cccc(Cl)c1	inactive	–
O=C(NC[C@@H]1c2ccccc2CCN1C(=O)[C@@H]1CCCC[C@@H]1C(=O)O)c1ccc(CN2CCOCC2)cc1	inactive	–
O=C(O)C1CCCCC1C(=O)NCC1c2ccccc2CCN1C(=O)Cc1ccccc1 (centres undefined)	inactive	–
O=C(O)CC(=O)N1CCc2ccccc2C1CN1C(=O)c2ccccc2C1=O (centres undefined)	inactive	–
O=C(O)C1CCCCC1C(=O)N1CCc2ccccc2[C@H]1C(=O)NC12CC3CC(CC(C3)C1)C2 (some centres undefined)	inactive	–
O=S(=O)(Nc1nc(NCC2CCCCC2)nc2ccccc12)c1ccccc1	inactive	–
COC(=O)[C@@H]1CCCC[C@@H]1C(=O)N1CCc2ccccc2[C@@H]1CN1C(=O)c2ccccc2C1=O	inactive	–
O=C(NC[C@@H]1c2ccccc2CCN1C(=O)[C@@H]1CCCC[C@@H]1C(=O)O)c1ccccc1	inactive	–
COC(=O)CNc1nc(NS(=O)(=O)c2c(C)cc(C)cc2C)c2ccccc2n1	inactive	–
O=C1c2ccccc2C(=O)N1C[C@@H]1c2ccccc2CCN1C(=O)C1CCCCC1	inactive	–
Cc1ccc(S(=O)(=O)NNc2nc(N3CC(O)CC3C(=O)O)nc3ccccc23)cc1 (centres undefined)	inactive	–
